Each structure is given as a SMILES string.

For this test, the target named is Chromo domain-containing protein 1 (Saccharomyces cerevisiae (strain ATCC 204508 / S288c) (Baker's yeast)) (UniProt P32657). The test is described as follows: ScCHD-1 Enzyme Inhibition Assay. It counts as functional. Further details: scale not given: in the data most compounds retested in dose-response had high values. The conditions noted are these: 30 µM.
Sequence of Chromo domain-containing protein 1 (Saccharomyces cerevisiae (strain ATCC 204508 / S288c) (Baker's yeast)) (P32657 whole entry, the tested form may be a part): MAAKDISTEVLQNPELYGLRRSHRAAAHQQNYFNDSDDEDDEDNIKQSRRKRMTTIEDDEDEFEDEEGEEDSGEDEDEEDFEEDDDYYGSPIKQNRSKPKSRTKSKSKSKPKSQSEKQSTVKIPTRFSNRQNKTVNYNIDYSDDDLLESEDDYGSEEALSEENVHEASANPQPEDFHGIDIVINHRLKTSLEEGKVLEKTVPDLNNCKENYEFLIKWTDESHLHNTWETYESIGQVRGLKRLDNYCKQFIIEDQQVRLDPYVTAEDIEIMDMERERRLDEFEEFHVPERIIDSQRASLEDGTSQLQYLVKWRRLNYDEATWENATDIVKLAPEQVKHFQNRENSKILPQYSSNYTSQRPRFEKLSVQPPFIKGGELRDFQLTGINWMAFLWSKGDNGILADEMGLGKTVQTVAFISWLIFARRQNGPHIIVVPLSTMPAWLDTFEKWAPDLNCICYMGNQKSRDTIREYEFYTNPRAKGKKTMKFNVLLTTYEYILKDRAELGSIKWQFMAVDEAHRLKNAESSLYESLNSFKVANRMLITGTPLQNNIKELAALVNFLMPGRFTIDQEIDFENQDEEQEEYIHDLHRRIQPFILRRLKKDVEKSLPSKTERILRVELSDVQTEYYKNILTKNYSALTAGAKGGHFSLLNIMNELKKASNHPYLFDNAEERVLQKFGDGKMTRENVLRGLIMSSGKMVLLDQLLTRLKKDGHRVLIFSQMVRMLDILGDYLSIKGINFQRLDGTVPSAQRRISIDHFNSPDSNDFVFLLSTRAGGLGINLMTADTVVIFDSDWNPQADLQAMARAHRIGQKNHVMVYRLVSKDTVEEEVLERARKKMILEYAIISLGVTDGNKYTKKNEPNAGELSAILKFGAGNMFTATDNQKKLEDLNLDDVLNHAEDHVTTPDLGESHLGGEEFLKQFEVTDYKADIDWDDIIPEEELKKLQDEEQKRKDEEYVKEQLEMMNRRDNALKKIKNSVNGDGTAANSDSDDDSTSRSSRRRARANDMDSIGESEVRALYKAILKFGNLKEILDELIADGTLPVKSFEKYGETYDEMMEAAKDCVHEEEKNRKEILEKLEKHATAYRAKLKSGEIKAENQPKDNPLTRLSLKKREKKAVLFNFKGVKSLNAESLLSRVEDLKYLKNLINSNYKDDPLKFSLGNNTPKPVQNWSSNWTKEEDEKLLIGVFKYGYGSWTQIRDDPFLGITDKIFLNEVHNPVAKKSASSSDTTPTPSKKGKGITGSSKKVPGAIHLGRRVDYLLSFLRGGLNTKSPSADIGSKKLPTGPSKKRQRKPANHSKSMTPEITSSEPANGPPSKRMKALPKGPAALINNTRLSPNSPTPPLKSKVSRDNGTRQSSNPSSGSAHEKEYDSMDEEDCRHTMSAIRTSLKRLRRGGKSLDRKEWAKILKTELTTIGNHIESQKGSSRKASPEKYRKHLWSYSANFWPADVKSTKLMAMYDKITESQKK
`COc1c(C2CCCN2C(=O)c2cc(Cl)c[nH]2)c(C)nn1C` (stereo not given): the Percent Effect was -3.93%.
The value for `Cc1cc(C)c2cc(CNCc3ccccc3)c3nn(C)c(=O)n3c2c1` was -30.5%; that for `CC(O)CN(CC(=O)NC(=O)NC1CC1)c1ccccc1` (stereo not given) was -17.8%; that for `Cc1cc(C)c2nc(CN3CCCC(c4cc[nH]n4)C3)cc(O)c2c1` (stereo not given) was -5.03%.
In the case of `CCOc1ncccc1NC(=O)c1cc(C)c(C)s1`, the Percent Effect is -0.429%.
The figure for `CN(C)CC(=O)N1Cc2nc(C(=O)NCc3ccncc3)oc2C1` is -6.75%; for `CCn1cnnc1CNC(=O)CCC(=O)c1ccc2c(c1)OCCO2` it is -8.22%.
With `CC(Oc1ccccc1C(F)(F)F)C(=O)NS(=O)(=O)C(C)C` (stereo not given), the Percent Effect is -6.88%.
On to `Cn1c(C2CC2)nc2c1CCN(CC(=O)Nc1nncs1)C2`, for which the Percent Effect was -5.21%.
The value for `N#Cc1ncn(CCC(=O)Nc2ccc(Cl)cc2F)n1` was -1.18%.
The figure for `Cc1cn2c(n1)CCC(NC(=O)c1nc(C)ncc1Cl)C2` (stereo not given) is -23.3%; for `CN(C)c1ncc(CN2CCOC(C(=O)Nc3ccccc3)C2)cn1` (stereo not given) it is -7.74%; for `CC(=O)Nc1cc(C(=O)N2CCOCC2c2ccc(C)o2)ccc1F` (stereo not given) it is 1.78%.
For `Cc1cnccc1CN1C[C@@H](O)[C@H](Oc2ccccc2)C1`, the Percent Effect was -12.9%.
Consider `CC1=N[C@@]2(CC[C@@H]3CN(S(=O)(=O)N(C)C)C[C@@H]32)C(=O)N1CC(C)C`, for which the Percent Effect was -5.11%.
The value for `CCCS(=O)(=O)N1CCN(c2cc(-n3nc(C)cc3C)nc(C)n2)CC1` was -4.3%; that for `O=C(O)c1nnn(Cc2cccc(C(F)(F)F)c2)c1-c1cccnc1` was -7.79%; that for `CC(C)(N)CN1CCC(c2nnc(CN3CCCC3)n2C2CC2)CC1` was -4.27%.
The value for `Cc1cccc(CNC(=O)CNc2cc(CO)ccc2Cl)c1` was -2.84%; that for `COCC1CC2(CCN(Cc3cnn(C)c3)CC2)CN1c1ncccn1` (stereo not given) was -2.6%.
